Reference: PubChem BioAssay (Tox21)
Results filed as inconclusive are left out. Where a call stands in place of a potency, no number is given. Active and inactive are the calls of the source. Unless noted, the call rests on the fitted dose curve; in most records, active means well fitted curve in the direction sought with a large enough effect in the repeat runs; inconclusive means weak or mixed curves; inactive means no such curve, though single readings can be large; an effect the other way counts as inactive or inconclusive.

Tests used:
[1] = qHTS assay to identify small molecule agonists of the estrogen receptor alpha (ER-alpha) signaling pathway in the presence of an antagonist - cell viability counter screen (AID 1259386);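 further: cells exposed to compounds for 22 h at 37 °C before the viability read; nearly all actives have a fitted effect of over 30% in size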; further: potency means the concentration at half of the fitted maximal effect
Method in brief: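 In this counter screen, compound effects on VM7Luc4E2 viability were tested in the presence of the antagonist ICI-182,780 at 10.0nM final. Compounds were dosed at 15 concentrations, exposure lasted 22hr, and the CellTiter-Fluor signal was read.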

[2] = qHTS assay to identify small molecule antagonists of the progesterone receptor (PR) signaling pathway - cell viability counter screen (AID 1346798); further: nearly all actives have a fitted effect of over 50% in size; further: potency means the concentration at half of the fitted maximal effect
Method in brief: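 PR-UAS-bla HEK293T cells in medium with 2% charcoal-stripped FBS were treated with compounds plus R5020 for 16 hr at 37C. Cell viability was then read by CellTiter-Glo luminescence after 30 min at room temperature in the same wells.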

[3] = qHTS assay to identify small molecule antagonists of the TGF-beta/Smad signaling pathway - cell viability counter screen (AID 1346824); further: nearly all actives have a fitted effect of over 50% in size
Method in brief: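 SBE-bla HEK 293T cells, incubated overnight, then compound plus 0.25 ng/mL TGF-beta1 (stock added) for 5 hr at 37 C. Viability was read in the same wells by CellTiter-Glo luminescence after 30 min at room temperature.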

[4] = qHTS assay to identify small molecule agonists of the TGF-beta/Smad signaling pathway (AID 1346859; active means well fitted activation curve with a large enough effect in the signal ratio in the repeat runs, not every such curve was filed as active; the % refers to the signal ratio; further: series mostly up to about 77 µM)
Method in brief: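 HEK 293T cells stably carrying a beta-lactamase reporter driven by the Smad binding element were seeded overnight, exposed to DMSO-dissolved compounds for 5 hr at 37 C, 5% CO2, then loaded with FRET substrate for 2 hr at room temperature.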

[5] = target: Thyrotropin-releasing hormone receptor (Homo sapiens) (UniProt P34981); assay: qHTS assay to identify small molecule antagonists of the thyrotropin-releasing hormone receptor (TRHR) signaling pathway (AID 1346877; active means well fitted inhibition curve with a large enough effect in the repeat runs, not every such curve was filed as active; further: potency means the concentration at half of the fitted maximal effect)
Sequence of Thyrotropin-releasing hormone receptor (Homo sapiens) (P34981 whole entry, looked up): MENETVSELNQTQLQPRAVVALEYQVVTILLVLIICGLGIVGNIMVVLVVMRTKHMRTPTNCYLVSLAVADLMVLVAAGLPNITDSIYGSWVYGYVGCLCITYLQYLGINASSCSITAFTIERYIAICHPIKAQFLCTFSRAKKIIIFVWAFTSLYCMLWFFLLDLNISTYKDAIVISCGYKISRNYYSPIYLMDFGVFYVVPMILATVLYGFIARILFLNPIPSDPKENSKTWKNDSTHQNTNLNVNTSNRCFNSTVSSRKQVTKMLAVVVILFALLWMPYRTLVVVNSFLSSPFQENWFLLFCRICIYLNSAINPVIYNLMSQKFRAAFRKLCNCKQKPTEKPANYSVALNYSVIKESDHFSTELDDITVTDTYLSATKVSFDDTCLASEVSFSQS
Method in brief: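 Kinetic fluorescence (3 min, 1 s resolution) following stimulation with TRH at 1 nM final; HEK293 cells bearing human TRHR; 5 min compound preincubation at RT; concentration-response over 15 points, triplicates.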

[6] = target: Thyrotropin-releasing hormone receptor (Homo sapiens) (UniProt P34981); assay: qHTS assay to identify small molecule agonists of the thyrotropin-releasing hormone receptor (TRHR) signaling pathway (AID 1346891; calls by dose curve; further: potency means the concentration at half of the fitted maximal effect; on activation: series mostly up to about 58 µM)
Method in brief: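 TRHR-expressing HEK293 cells were plated 18 h at 37 °C/5% CO2, loaded with calcium dye 2 h at 37 °C, then given compound in DMSO; fluorescence was read kinetically for 3 min at 1 s intervals.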

[7] = Human pregnane X receptor (PXR) small molecule agonists, qHTS cell viability counter screen (AID 1346977); further: nearly all actives have a fitted effect of over 50% in size; further: potency means the concentration at half of the fitted maximal effect
Method in brief: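 PXR-Luc HepG2 cells in medium with 5% charcoal-stripped FBS were pre-incubated 5hr, then exposed to compounds for 24hr at 37C. Viability was read in the same wells by CellTiter-Fluor fluorescence, reagent added after 23hr with a 1hr incubation.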

[8] = Caspase-3/7 induction in HepG2 cells by small molecules, qHTS assay (AID 1346978); further: nearly all actives have a fitted effect of over 15% in size; further: potency means the concentration at half of the fitted maximal effect
Method in brief: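 Wild-type HepG2 cells, 2,000/well, settled 5 hr at 37 C and 5% CO2, then compound-treated for 17 hr; caspase-3/7 activity read by luminescent Caspase-Glo 3/7 after 30 min at room temperature.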

[9] = Caspase-3/7 induction in CHO-K1 cells by small molecules, qHTS cell viability counter screen (AID 1346979); further: nearly all actives have a fitted effect of over 35% in size; further: potency means the concentration at half of the fitted maximal effect
Method in brief: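 Wild-type CHO-K1 cells were seeded at 1,500 per well, rested 5hr at 37 C, then exposed to compounds in DMSO. After 16hr, CellTiter-Fluor reagent was added and fluorescence read 1hr later as the viability measure.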

[10] = Caspase-3/7 induction in HepG2 cells by small molecules, qHTS cell viability counter screen (AID 1346981); further: nearly all actives have a fitted effect of over 30% in size; further: potency means the concentration at half of the fitted maximal effect
Method in brief: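 In this quantitative HTS counter screen, compounds delivered in DMSO were left on unmodified HepG2 cells for 16 hr at 37 C. Viability was then determined fluorometrically with CellTiter-Fluor, in parallel with caspase-3/7 induction in the same wells.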

[11] = target: Nuclear receptor subfamily 1 group I member 2 (Homo sapiens) (UniProt O75469); assay: Human pregnane X receptor (PXR) small molecule agonists, qHTS assay (AID 1346982); further: nearly all actives have a fitted effect of over 35% in size; further: potency means the concentration at half of the fitted maximal effect
Sequence of Nuclear receptor subfamily 1 group I member 2 (Homo sapiens) (O75469 whole entry, looked up): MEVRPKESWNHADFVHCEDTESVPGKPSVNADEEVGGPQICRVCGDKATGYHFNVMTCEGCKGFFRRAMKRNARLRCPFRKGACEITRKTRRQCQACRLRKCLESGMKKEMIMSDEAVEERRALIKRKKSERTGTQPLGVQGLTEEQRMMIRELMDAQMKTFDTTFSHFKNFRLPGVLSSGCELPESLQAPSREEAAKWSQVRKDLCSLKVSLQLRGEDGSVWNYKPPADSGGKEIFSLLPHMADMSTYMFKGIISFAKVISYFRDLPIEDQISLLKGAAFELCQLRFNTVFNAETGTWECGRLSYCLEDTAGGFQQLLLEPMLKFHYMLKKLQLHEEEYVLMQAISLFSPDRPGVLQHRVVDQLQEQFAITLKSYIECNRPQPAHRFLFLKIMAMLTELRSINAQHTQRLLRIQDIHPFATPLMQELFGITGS
Method in brief: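 Reporter HepG2 cells expressing PXR-Luc are cultured in charcoal-stripped FBS (5%), treated with compounds for 24 hr at 37 C, and assayed by ONE-Glo luminescence after 30 min at room temperature.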

[12] = target: Acetylcholinesterase (Homo sapiens) (UniProt P22303); assay: Acetylcholinesterase (AChE) small molecule antagonists: colormetric cell-based qHTS assay (AID 1347395; calls by dose curve; further: nearly all actives have a fitted effect of over 30% in size)
Sequence of Acetylcholinesterase (Homo sapiens) (P22303 whole entry, looked up): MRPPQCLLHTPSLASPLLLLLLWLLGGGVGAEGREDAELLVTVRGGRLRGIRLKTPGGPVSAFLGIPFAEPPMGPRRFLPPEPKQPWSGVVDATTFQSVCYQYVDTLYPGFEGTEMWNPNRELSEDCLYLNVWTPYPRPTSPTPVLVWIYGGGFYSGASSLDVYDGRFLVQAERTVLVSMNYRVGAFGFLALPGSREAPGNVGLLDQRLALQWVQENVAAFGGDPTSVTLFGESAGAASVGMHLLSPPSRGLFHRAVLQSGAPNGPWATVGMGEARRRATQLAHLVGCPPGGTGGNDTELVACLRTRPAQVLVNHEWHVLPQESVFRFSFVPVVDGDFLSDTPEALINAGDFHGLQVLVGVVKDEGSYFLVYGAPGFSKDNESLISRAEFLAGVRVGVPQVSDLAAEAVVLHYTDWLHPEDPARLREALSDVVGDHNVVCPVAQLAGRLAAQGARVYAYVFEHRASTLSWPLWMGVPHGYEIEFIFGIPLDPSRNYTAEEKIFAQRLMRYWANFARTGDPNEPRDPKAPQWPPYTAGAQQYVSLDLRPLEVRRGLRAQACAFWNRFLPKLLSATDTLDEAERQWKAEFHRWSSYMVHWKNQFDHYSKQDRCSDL
Method in brief: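 SH-SY5Y cells, plated overnight at 37 C, were exposed to compounds for 30 min at 37 C and 5% CO2. Acetylthiocholine plus DTNB was then added, and thiocholine from endogenous AChE was quantified colorimetrically after 90 min at 37 C.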

[13] = qHTS assay to identify small molecule agonists of the TGF-beta/Smad signaling pathway - cell viability counter screen (AID 1346829); further: nearly all actives have a fitted effect of over 45% in size; further: potency means the concentration at half of the fitted maximal effect
Method in brief: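 Compound-treated SBE-bla HEK 293T cells (5 hr, 37 C) were assessed for viability with CellTiter-Glo in parallel with the reporter read.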

[14] = qHTS assay to identify small molecule agonists of the progesterone receptor (PR) signaling pathway - cell viability counter screen (AID 1346799; calls by dose curve; further: nearly all actives have a fitted effect of over 45% in size; further: potency means the concentration at half of the fitted maximal effect)
Method in brief: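 PR-UAS-bla HEK293T cells, 3,000 per well in medium with 2% charcoal-stripped FBS, were preincubated 6 hr at 37C, then exposed to compounds for 16 hr; viability was read as CellTiter-Glo luminescence after 30 min at room temperature.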

[15] = Caspase-3/7 induction in CHO-K1 cells by small molecules, qHTS assay (AID 1346980); further: nearly all actives have a fitted effect of over 15% in size; further: potency means the concentration at half of the fitted maximal effect
Method in brief: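 Wild-type CHO-K1 cells exposed to compounds for 17hr at 37 C, 5% CO2. Caspase-3/7 activity then measured by Caspase-Glo 3/7 luminescence after 30min at room temperature.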

Structure (SMILES) | Potency [1] | Potency [2] | Potency [3] | outcome [4] | Potency [5] | Potency [6] | Potency [7] | Potency [8] | Potency [9] | Potency [10] | Potency [11] | Potency [12] | Potency [13] | Potency [14] | Potency [15]
COc1ccc(OC)c(C=O)c1 | inactive | inactive | inactive | inactive | inactive | inactive | inactive | inactive | inactive | inactive | inactive | inactive |  |  | 
CC(C)OC(=O)C(O)(c1ccc(Cl)cc1)c1ccc(Cl)cc1 | inactive | inactive | inactive | inactive | inactive | inactive |  | inactive |  | inactive | 21.7 µM (active) | inactive | inactive |  | 
CC1(C)CN=C(NN=C(/C=C/c2ccc(C(F)(F)F)cc2)/C=C/c2ccc(C(F)(F)F)cc2)NC1 | 43.3 µM (active) | 38.6 µM (active) |  |  |  |  | 12.2 µM (active) | 12.2 µM (active) | 8.63 µM (active) | 19.3 µM (active) |  | inactive | 34.7 µM (active) | 21.7 µM (active) | inactive
CN(C)[C@@H]1C(=O)C(C(N)=O)=C(O)[C@@]2(O)C(=O)C3=C(O)c4c(O)ccc(Cl)c4[C@@](C)(O)[C@H]3C[C@@H]12 | inactive | inactive |  |  | inactive | inactive |  | inactive | 27.9 µM (active) |  |  |  | inactive |  | inactive
Oc1c(Br)c(Br)c(Br)c(Br)c1Br | inactive |  | inactive | inactive |  | inactive |  | inactive |  |  | 61.5 µM (active) | inactive | inactive |  | inactive
O=[N+]([O-])c1cc(C(F)(F)F)c(Cl)c([N+](=O)[O-])c1Cl | 54.5 µM (active) | 54.5 µM (active) |  |  | inactive | inactive | 27.3 µM (active) | 21.7 µM (active) | 8.63 µM (active) | 61.1 µM (active) |  | inactive | 49 µM (active) |  | 1.93 µM (active)
C=CC(=O)OCC(COC(=O)C=C)(COC(=O)C=C)COC(=O)C=C | 13.7 µM (active) | 17.2 µM (active) |  |  | inactive | inactive | 12.2 µM (active) | 15.4 µM (active) | 3.86 µM (active) | 15.4 µM (active) |  | inactive | 49 µM (active) | 19.3 µM (active) | 
C[C@]12CC[C@H]3[C@@H](CCC4=CC(=O)CC[C@@]43C)[C@@H]1CC[C@@H]2O | inactive |  | inactive | inactive |  |  | inactive | inactive | inactive | inactive | 27.1 µM (active) | inactive | inactive |  | inactive
CCCCCCCCCCCCCC[P+](CCCCCC)(CCCCCC)CCCCCC (tested in a mixture with another compound) | 17.2 µM (active) | 30.6 µM (active) |  |  |  |  | 3.86 µM (active) | 19.3 µM (active) | 4.33 µM (active) | 24.3 µM (active) | 2.17 µM (active) | inactive | 49 µM (active) | 27.3 µM (active) | 
O=S(=O)(c1ccc(Cl)cc1)c1ccc(Cl)cc1 | inactive |  | inactive | inactive |  |  | inactive | inactive | 41.1 µM (active) |  | 22 µM (active) | inactive | inactive |  | 
CN(C)S(=O)(=O)N(SC(F)(Cl)Cl)c1ccccc1 | inactive | 61.1 µM (active) |  | inactive | 12 µM (active) | inactive | 24.3 µM (active) | inactive | 7.7 µM (active) |  | inactive | inactive |  |  | inactive
[CH3][Hg][Cl] | inactive | inactive | inactive |  | 30.1 µM (active) | 17.3 µM (active) |  | inactive | 7.67 µM (active) |  | inactive | inactive | inactive |  | inactive
COC(=O)N(C(=O)N1CO[C@@]2(C(=O)OC)Cc3cc(Cl)ccc3C2=N1)c1ccc(OC(F)(F)F)cc1 | inactive |  | inactive | inactive |  |  |  | inactive |  | inactive | 1.67 µM (active) | inactive | inactive |  | inactive
O=c1ssc(Cl)c1Cl | inactive | inactive |  | inactive |  |  |  | inactive | 27.3 µM (active) | inactive | 27.3 µM (active) | inactive | inactive | inactive | inactive
